# Results published in PubChem BioAssay (NCATS).
# Records with an inconclusive call do not appear. The source made the active and inactive calls. Calls come from the whole dose curve; as a rule, active = well fitted inhibition curve with a large enough effect; inconclusive = small, poorly fitted or top-dose-only effect; inactive = flat fitted curve, though single readings scatter.
# Molecular target: Calcium and integrin-binding protein 1 (Homo sapiens) (UniProt Q99828)
# Assay: Primary qHTS for Identification of Calcium Integrin Binding Protein 1 (CIB1) Competitor (AID 1508620);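 note: GST tagged CIB1 binding a fluorescein labelled alphaIIb integrin peptide tracer; top concentration of the series differs between compounds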
# Conditions: CIB1-GST / FITC-alphaIIb peptide fluorescence polarization; series mostly up to 57.7 µM
# Procedure, shortened: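 CIB1-GST (1 uM final) and compound incubated 15 min at room temperature before adding FITC-alphaIIb peptide tracer (100 nM final). Competition for binding read by fluorescence polarization (ex 480, em 540) after another 15 min at room temperature.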
# Sequence of Calcium and integrin-binding protein 1 (Homo sapiens) (Q99828 whole entry, looked up): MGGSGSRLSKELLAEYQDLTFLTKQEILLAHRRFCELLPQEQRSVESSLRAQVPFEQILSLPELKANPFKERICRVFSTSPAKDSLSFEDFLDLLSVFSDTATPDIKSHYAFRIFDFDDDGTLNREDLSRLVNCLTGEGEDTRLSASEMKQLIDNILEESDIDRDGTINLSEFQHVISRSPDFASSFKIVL
row,SMILES,outcome
1,C1=CCOCc2cc(ccc2OCCN2CCCC2)Nc2nccc(n2)-c2cccc(c2)OCC1,inactive
2,COc1cc2c(Oc3ccc(NC(=O)C4(C(=O)Nc5ccc(F)cc5)CC4)cc3F)ccnc2cc1OCCCN1CCOCC1,inactive
3,CN1CCC(CNc2ccc3ncc(-c4cccc(OC(F)(F)F)c4)n3n2)CC1,inactive
4,Cc1ccc(S(=O)(=O)Nc2cc(Cl)ccc2C(=O)Nc2nc(-c3ccccc3)cs2)cc1,inactive
5,CCCCN1CCC(CNC(=O)c2c3n(c4ccccc24)CCCO3)CC1,inactive
6,COc1cc2ncn(-c3cc(OCc4ccccc4C(F)(F)F)c(C(N)=O)s3)c2cc1OC,inactive
7,Nc1ccccc1NC(=O)c1ccc(CNC(=O)OCc2cccnc2)cc1,inactive
8,C=CCn1c(=O)c2cnc(Nc3ccc(N4CCN(C)CC4)cc3)nc2n1-c1cccc(C(C)(C)O)n1,inactive
9,CC(C)[C@H](C(=O)Nc1ccc(C(=O)NO)cc1)c1ccccc1,inactive
10,Nc1ncnc2c1c(-c1cccc(OCc3ccccc3)c1)cn2C1CC(CN2CCCC2)C1 (stereo not given),inactive
11,Cc1cc(N2CCOCC2)cc2[nH]c(-c3c(NC[C@@H](O)c4cccc(Cl)c4)cc[nH]c3=O)nc12,inactive
12,O=C(Cc1ccc(-c2ccc(OCCN3CCOCC3)cc2)cn1)NCc1ccccc1,inactive
13,Cc1ccc(C(=O)Nc2cccc(C(F)(F)F)c2)cc1-c1ccc2nc(NCCN3CCOCC3)ncc2c1,inactive
14,CN[C@H]1CCc2cc(OC)c(OC)c(OC)c2-c2ccc(OC)c(=O)cc21,inactive
15,CN(C)CC(C)(C)CNc1nn2c(-c3ccccc3)nnc2cc1C1CCC1,inactive
16,Cc1cc(C(=O)N2CCN(c3cccc(Cl)c3)CC2)n(-c2ccccc2)n1,inactive
17,Cc1cn2c(-c3cn[nH]c3)cnc2c(Nc2ccc(C(=O)N3CCNCC3)cc2F)n1,inactive
18,O=C(O)c1ccc2cc(-c3ccc(O)c(C45CC6CC(CC(C6)C4)C5)c3)ccc2c1,inactive

row,SMILES,outcome
1,COc1cccc2nc(-c3cccs3)nc(NN3C(=O)C=C(C)C3=O)c12,inactive
2,COc1cc2ncnc(Nc3ccc(F)c(Cl)c3)c2cc1NC(=O)C=CCN1CCCCC1,inactive
3,Cc1ccc2nc(NC(=O)CSc3nc4c(c(=O)n3-c3ccccc3)SCC4)sc2c1,inactive
4,Cc1nc(N)ncc1-c1nc(N2CCOCC2)c2sc(C(C)(C)O)cc2n1,inactive
5,CC(=O)Nc1nc(C)c(-c2ccc(Cl)c(S(=O)(=O)NCCO)c2)s1,inactive
6,CCNC(=O)Nc1ccc2ncc(Nc3ccc(C)cc3)nc2n1,inactive
7,COc1ccc(-c2cc3c(C)nc(N)nc3n(C3CCC(OCCO)CC3)c2=O)cn1 (stereo not given),inactive
8,CC(C)c1cc(C(=O)N2Cc3ccc(CN4CCN(C)CC4)cc3C2)c(O)cc1O,inactive
9,CC=C1NC(=O)[C@H]2CSSCCC=C[C@H](CC(=O)N[C@H](C(C)C)C(=O)N2)OC(=O)[C@H](C(C)C)NC1=O,inactive
10,CS(=O)(=O)c1ccc(-c2cnc(N)c(C(=O)Nc3ccccc3)n2)cc1,inactive
11,Cc1cc(Nc2cc(N3CCN(C)CC3)nc(C=Cc3ccccc3)n2)n[nH]1,inactive
12,CC=CC1=C(C(=O)O)N2C(=O)[C@H](NC(=O)[C@H](N)c3ccc(O)cc3)[C@@H]2SC1,inactive
13,Nc1ccn([C@@H]2CS[C@H](CO)O2)c(=O)n1,inactive
14,CC(O)C1C(=O)N2C(C(=O)O)=C(SC3CNC(C(=O)N(C)C)C3)C(C)C12 (stereo not given),inactive
15,O=C(O)Cn1nnc(-c2cc(N3CCC(Oc4cc(F)ccc4Br)CC3)no2)n1,inactive
16,Cc1[nH]c2ccccc2c1CCNCc1ccc(C=CC(=O)NO)cc1,inactive
17,Cc1cc(Nc2cc(N3CCN(C)CC3)nc(Sc3ccc(NC(=O)C4CC4)cc3)n2)n[nH]1,inactive
